PubChem BioAssay AID743279 (National Center for Advancing Translational Sciences (NCATS), 2014)
Hit rate of the full screen: of about 360,000 compounds, about 17,000 (4.7%) were called active. Inconclusive results (about 5%) are left out. No stated cut-off is given here; in the data, active means activity change below about -50%; inconclusive means mostly about -30% to -49%; inactive means weaker than that. Only a selection was taken, and actives are over-represented in it overall.

assay: qHTS for Inhibitors of Inflammasome Signaling: IL-1-beta AlphaLISA Primary Screen; settings: THP-1 LPS/ATP IL-1B secretion, 16 h; at 57.5 µM, stronger effect = lower value
How it was run: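 THP-1 cells pretreated 1 hr with compounds (up to 57.5 uM final), then stimulated with LPS (250 ng/mL final) plus ATP (1.25 mM final); secreted IL-1B measured by AlphaLISA after 16 hr, decreased signal indicating inhibition.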
On the % scale 0 is the no-effect control and ±100 the full control effect.

Activity change, inactive:
CCCCC(=O)N(C)c1c(CC)nc2c(OCc3ccc(S(C)(=O)=O)cc3)cccn12 28.1%, O=C(NC1CC1)C(Cc1ccccc1)NS(=O)(=O)c1ccccc1F (stereo not given) 20.4%, COc1ccc2nc(SCC(=O)Nc3c(C)cc(C)cc3C)[nH]c2c1 15.5%, Cc1c(C(C)(C)O)[nH]c2ccc(C#N)cc12 38.6%, CC1CCCN(C(=O)Cn2c(=O)oc3cc(S(=O)(=O)N4CCCCC4C)ccc32)C1 (stereo not given) 11.7%, COCCCN(C(=S)Nc1c(C)cc(C)cc1C)C(C)c1ccncc1 (stereo not given) 0%, O=S(=O)(O)c1cc2onnc2c2ccccc12 0%, O=C1C[C@@H]2c3c(cccc3CN1Cc1ccccc1)C[C@@H](O)[C@H]2O 16.3%, O=S(=O)(NCC1CCCO1)c1ccc2ccccc2c1 (stereo not given) 1.02%, COc1ccc(CNC(=O)CCN2C(=O)c3ccccc3C2=O)cc1 -9.34%, CN(CCc1ccccc1)C(=O)c1cccc(NC(=O)Cc2cccc(NC(=O)C3CCCN(C(=O)CCc4ccccc4)C3)c2)c1 (stereo not given) -21.4%, CC1(c2cccc(N)c2)OCCO1 -13.4%, CC1CCN(C(=O)COC(=O)CCC(=O)c2cccs2)CC1 5.83%, OCC(CO)(CO)NCc1ccc(-c2ccccc2)cc1 6.61%, Cc1ncoc1C(=O)N1CCCC(C(=O)c2ccc3c4c(cccc24)CC3)C1 (stereo not given) -21.9%, Cc1ccc(NS(=O)(=O)c2ccc(C(=O)NCCCN3CCOCC3)cc2)cc1 6.14%, O=C(Nc1ccn(CCCNCc2ccc3[nH]ccc3c2)c(=O)n1)OCc1ccccc1 -20.2%, C#CCOCCOCCOCCNc1nc(N2CCN(C(=O)Cn3cc(CCCCN)nn3)CC2)nc(N2CCN(C(=O)[C@H](CCCCN)n3cc(CCC(=O)O)nn3)CC2)n1 58.3%, COc1ccc(S(=O)(=O)NC(=O)C2(C)CCN2C(=O)COc2ccc(Cl)cc2)cc1 (stereo not given) 21%, O=NN(CCCl)C(=O)NCCc1cccc[n+]1[O-] 15%, CN(Cc1ccccc1)C(=O)[C@@H]1CCCN1C(=O)[C@@H]1CCCN1C(=O)c1c(F)cccc1F 32.8%, COc1ccc(-c2cc(C(=O)NCCCN3CCCC3=O)c3ccccc3n2)cc1OC 0%, C[C@H]1NS(=O)(=O)c2cc(Cl)ccc2O[C@@H]1c1ccccc1 51.9%, c1ccc(Cn2nnc3c(NCC4CC4)ncnc32)cc1 -6.22%, CC(=O)NCCC(=O)Nc1nc(-c2ccc3c(c2)OCCO3)cs1 15.5%, O=C(NC1CCCCC1)C(c1cc2ccccc2o1)n1c(=O)c(-c2ccco2)nc2ccccc21 (stereo not given) -2.14%, N#C/C(=C(\O)C(F)(F)F)c1nnc2n1CCCCC2 11.5%, O=C(CCNC(=O)c1ccccc1Cl)NCc1ccco1 2.08%, CCOc1ccc(NC(=O)CN(C)C(=O)c2c(C)noc2C)cc1OCC 2.67%, c1ccc(CNc2ncnc3[nH]ncc23)cc1 31.4%, O=[N+]([O-])c1ccc2c(c1)C(N1CCOCC1)/C(=C/C1(O)CCCCC1)O2 (stereo not given) 4.33%, COc1ccccc1-c1cc2nc(NCc3cccc(Cl)c3)ccn2n1 -19.9%, CCCCOc1ccc(Cl)cc1CSc1nncn1N -10.2%, CCN(CC)C(=O)N(CC)Cc1ccccc1 3.47%, Nc1c(Cl)cc(-c2csc(N3CCCC3c3nc4cc(Cl)c(Cl)cc4n3CCOCCO)n2)cc1Cl (stereo not given) -4.36%, CCc1ccc(C2C(C#N)=C(N)Oc3n[nH]c(CC(=O)OC)c32)cc1 (stereo not given) -9.71%, CCc1nc2c(OCC(=O)C(C)(C)C)cccn2c1N(C)C(=O)c1ccccc1F 32.1%, Nc1ncnc2c1ncn2[C@@H]1O[C@H](C(=O)NCC(F)(F)F)[C@@H](O)[C@H]1O -18.1%, CCOC(=O)c1nnn(-c2nonc2-n2cccc2)c1CN1CCOCC1 9.61%, CCCCSc1nc2c(c(=O)n1CC)SC(C)C2 (stereo not given) 25.4%, CSc1ncc(Cl)c(C(=O)Nc2cc(C)ccc2C)n1 25.6%, O=C(O)C1CCCN1c1nc(Cl)ccc1[N+](=O)[O-] (stereo not given) -1.43%, CCOCCC(=O)Nc1ccc2c(c1)c(=O)n(C)n2-c1ccc2ccccc2c1 87.4%, Cc1ccc2c(c1)C1CN(C)CCC1N2S(=O)(=O)c1cccc(F)c1 (stereo not given) -15.5%, COc1ccc(CNC2CCCCC2)cc1 -4.21%, CCCN(CCC)c1nc2c(C)cccn2c(=O)c1/C=C1/SC(=S)N(Cc2ccco2)C1=O 8.74%, O=C(COC(=O)c1cnc(Cl)c(Cl)c1)NCc1ccco1 10%, CC(Oc1ccc(Cl)cc1)c1ccnn1S(C)(=O)=O (stereo not given) -4.95%

Activity change, active:
O=C(Nc1cccc(C(F)(F)F)c1)c1ccc(N2CCNCC2)c([N+](=O)[O-])c1 -82.2%, O=C(Nc1ccc(C2CC2(Cl)Cl)cc1)c1cccc([N+](=O)[O-])c1 (stereo not given) -90.4%, O=C(c1cc(-c2ccc(Cl)s2)nc2ccccc12)N1CCOCC1 -70.8%, COc1cccc2sc3cc(NCC[C@@H]4CCCN4C)ccc3c(=O)c12 -71.4%, O=C(O)CSc1nccc2ccccc12 -61.2%, O=C(NCc1nnc(SCC(=O)N2CCC(Cc3ccccc3)CC2)o1)c1ccco1 -92.1%, COc1ccc(NC(=O)CSc2ncnc3[nH]ncc23)cc1 -51%, CN(C)c1cccc(NC(=O)c2ccc(-c3ccc(F)c(F)c3)c3ccoc23)c1 -82.3%, COCOCCn1cc(CN2CCS(=O)(=O)N(Cc3ccc(-c4ccc(OC)cc4)cc3)C(CC(C)C)C2=O)nn1 (stereo not given) -56.9%, C/C(CC1CC(C)(C)OC1=O)=N/Nc1nc(-c2ccccc2)cs1 (stereo not given) -54.9%, Cc1cccc(N2CCN(C(=O)c3cccc(N4C(=O)C5C6C=CC(C6)C5C4=O)c3)CC2)c1C (stereo not given) -52.9%, COc1cccc(-c2ccc(SCC(=O)N3CCN(c4ccccc4)CC3)nn2)c1 -69.3%
